These results are taken from PubChem BioAssay AID720504 (National Center for Advancing Translational Sciences (NCATS), 2013).

Among all 360,000 compounds or so, about 10,000 (2.8%) were called active. Roughly 4% stayed inconclusive and do not appear here. The sample holds actives, similar compounds and a random draw of the others, so the mix is not that of the screen. Calls follow the shape of the dose curve; as a rule, active = well fitted inhibition curve with a large enough effect; inconclusive = small, poorly fitted or top-dose-only effect; inactive = flat fitted curve, though single readings scatter.
% is scaled to controls: 0 for no effect and ±100 for the full control effect; potency is read from the fitted curve at half-maximal effect.

Chain of Serine/threonine-protein kinase PLK1 (Homo sapiens) (P53350 whole entry, looked up, the tested form may be a part): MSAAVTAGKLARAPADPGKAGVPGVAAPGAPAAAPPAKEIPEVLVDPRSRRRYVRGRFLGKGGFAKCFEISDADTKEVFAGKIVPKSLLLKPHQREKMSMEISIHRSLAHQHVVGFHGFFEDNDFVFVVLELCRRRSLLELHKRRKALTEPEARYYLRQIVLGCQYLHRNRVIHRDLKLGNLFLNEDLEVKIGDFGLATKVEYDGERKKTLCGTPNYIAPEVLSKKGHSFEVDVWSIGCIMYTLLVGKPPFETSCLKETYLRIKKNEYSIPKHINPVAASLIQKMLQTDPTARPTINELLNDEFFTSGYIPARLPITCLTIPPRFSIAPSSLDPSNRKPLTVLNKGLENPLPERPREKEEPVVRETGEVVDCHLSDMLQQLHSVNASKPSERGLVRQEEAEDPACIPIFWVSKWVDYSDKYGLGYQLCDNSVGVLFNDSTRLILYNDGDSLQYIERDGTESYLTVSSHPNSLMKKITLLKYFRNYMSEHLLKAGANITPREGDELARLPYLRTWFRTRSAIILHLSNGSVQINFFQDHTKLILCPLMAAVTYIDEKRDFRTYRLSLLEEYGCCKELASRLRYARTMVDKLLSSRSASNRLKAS

The test addresses Serine/threonine-protein kinase PLK1 (Homo sapiens) (UniProt P53350). Briefly: qHTS for Inhibitors of PLK1-PDB (polo-like kinase 1 - polo-box domain): Primary Screen. Also: nearly all actives have a fitted effect of over 65% in size. As to max response, negative = inhibition: series mostly up to about 57 µM. The note with it: Plk1 PBD binding of FITC phosphopeptide, fluorescence polarization.
In the case of `O=c1[nH]c2ccccc2n1C1CCN(CCOc2ccccc2)CC1`, the max response, negative = inhibition was 0.342% (inactive).

For the molecule `COC(=O)c1ccc(CN2C(=O)C(Cc3ccccc3)ON=C2c2ncccc2C)o1` (stereo unspecified), the max response, negative = inhibition is 5.05% (inactive).

Turning to `O=C(Nc1cccc(Cc2ccccc2)c1)Nc1ccc2nc([C@@H]3O[C@H](CO)[C@@H](O)[C@H](O)[C@H]3O)[nH]c2c1`, the max response, negative = inhibition was -5.78% (inactive).

With `CN(C)c1nc(Nc2ccc(Cl)c(Cl)c2)nc(N(C)C)n1`, the Potency was 2.99 µM (active).

As to `O=c1[nH]n2c(-c3ccccc3)nc(O)c2c2ccccc12`, the max response, negative = inhibition is -5.86% (inactive).

As for `O=C(Cn1cnc2ccccc2c1=O)Nc1cccc(S(=O)(=O)N2CCCCC2)c1`, the Potency was 26.7 µM (active).

Turning to `CCOC(=O)C1CCN(CC(=O)Nc2ccc(OC)c(S(=O)(=O)N3CCCCC3)c2)CC1`, the max response, negative = inhibition was 3.48% (inactive).

Consider `O=C(c1cccs1)N1CCN(Cc2ccc3c(c2)OCO3)CC1`, for which the max response, negative = inhibition is -0.579% (inactive).

For `CCOC(=O)C1(CCOc2ccccc2)CCN(Cc2cc(OC)cc(OC)c2)CC1`, the max response, negative = inhibition is -2.45% (inactive).

Turning to `COc1cc(/C=N/Nc2ccc(C)cc2)cc(Br)c1O`, the Potency was 29.9 µM (active).

Turning to `CCc1nc2ccc(C(=O)Nc3cc(-c4ccccc4)ccc3OC)cn2c1N(CC)CC(=O)N(C)C`, the max response, negative = inhibition was -4.06% (inactive).

As to `COC(=O)[C@@]12C[C@@H](CC(=O)NCCCCc3ccccc3)C(=O)N(Cc3ccccc3)C1=CCC(C)(C)C2`, the max response, negative = inhibition is -7.29% (inactive).

On to `COc1cccc(-c2cc(NC(C)=O)c3ncc(-c4cccc(C(C)=O)c4)n3c2)c1`, for which the max response, negative = inhibition was -19.9% (inactive).

Take `Fc1cccc(Cc2c(-c3ccc(Cl)cc3)nc3ccc(Cl)cn23)c1`: the max response, negative = inhibition is 9.81% (inactive).

In the case of `CCOc1ccccc1N1CCN(C(=S)Nc2ccc(S(N)(=O)=O)cc2)CC1`, the max response, negative = inhibition was -0.318% (inactive).

Turning to `C[C@H]1CN([C@@H](C)CO)C(=O)CCCn2cc(nn2)CO[C@@H]1CN(C)S(=O)(=O)c1ccccc1C#N`, the max response, negative = inhibition was -15.7% (inactive).

In the case of `COC(=O)C1(C(=O)OC)C[C@H](c2ccccc2)N(Cc2ccccc2OC)[C@@H]1c1ccccc1`, the max response, negative = inhibition is -15.2% (inactive).

As for `COc1cc(=O)[nH]c(=O)n1C(=O)Cc1ccccc1`, the Potency was 2.99 µM (active).

Regarding `Cc1ccccc1NC(=O)c1cc(S(=O)(=O)Nc2cccc(C(=O)O)c2)ccc1Cl`, the max response, negative = inhibition was 4.03% (inactive).

In the case of `O=C(Nc1ccc2c(c1)OCCO2)C1c2ccccc2OCC(=O)N1Cc1ccccn1` (stereo unspecified), the max response, negative = inhibition was -7.8% (inactive).

In the case of `O=C(CSc1nc2ccccc2c(=O)[nH]1)Nc1nc(-c2ccc(Br)cc2)cs1`, the max response, negative = inhibition is -29% (inactive).

Take `COc1ccc(C(CNC(=O)c2ccc(OCc3cscn3)cc2)N2CCCC2)cc1` (stereo unspecified): the max response, negative = inhibition is 3.78% (inactive).

For the molecule `Cc1ccc(S(=O)(=O)N2[C@@H](c3cccc(Cl)c3)C(C(=O)O)=CC[C@H]2c2ccc(Cl)c(Cl)c2)cc1`, the Potency was 21.2 µM (active).

As for `Cc1nc(C(F)(F)F)ccc1C(=O)N1CCC1(C)C(=O)NS(=O)(=O)c1ccccc1Cl` (stereo unspecified), the max response, negative = inhibition was -15.4% (inactive).

`O=[N+]([O-])c1cccc(/C([O-])=C(/C(=S)Nc2ccccc2F)[n+]2ccccc2)c1`: the max response, negative = inhibition is -15% (inactive).

For `CCOc1cc(/C=C2\C(=N)N3N=C(C)SC3=NC2=O)ccc1OCCOc1ccccc1`, the max response, negative = inhibition is -10.7% (inactive).

As for `COCCNc1ncnc2c1ncn2[C@H]1CN(CCN2CCOCC2)C[C@@H](CO)O1`, the max response, negative = inhibition was -5.67% (inactive).

On to `O=C(C1Cc2ccccc2CN1C(=O)c1ccco1)N1CCN(c2ccccc2)CC1` (stereo unspecified), for which the max response, negative = inhibition is -14.9% (inactive).

On to `CCOC(=O)c1cc2n(c1N)-c1ccccc1C2=O`, for which the Potency was 2.67 µM (active).

As to `CCCCC[C@@H]1C=C(C(=O)O)[C@H](c2ccc(C#N)cc2)N1S(=O)(=O)c1ccc(C)cc1`, the max response, negative = inhibition was -5.69% (inactive).

For the molecule `C#Cc1cc(N2CCN(C(=O)c3ccoc3)CC2)n2nc(-c3cccc(Cl)c3)cc2n1`, the max response, negative = inhibition was -12% (inactive).

Consider `COC(=O)c1c(C)[nH]c(C)c1-c1ccc([N+](=O)[O-])cc1`, for which the max response, negative = inhibition was -17.8% (inactive).

In the case of `Cc1sc(NC(=O)C2=COCCO2)c(C#N)c1C`, the Potency was 11.9 µM (active).

Take `C=CCOc1ccc(/C=C2/C(=O)ON=C2C)cc1OCC`: the Potency was 1.89 µM (active).

Take `O=C(CSc1cccc[n+]1[O-])c1ccc(-c2ccccc2)cc1`: the Potency was 23.8 µM (active).

`CCOC(=O)N1CCN(C(=O)C[C@@H]2C[C@@]3(C(=O)OC)CCCCC=C3N(CCC3=CCCCC3)C2=O)CC1`: the max response, negative = inhibition was 4.13% (inactive).

With `CC(C)/C=N/NC(=O)c1cc(Br)ccc1O`, the max response, negative = inhibition was -13.1% (inactive).

As to `CCn1c(SCC(=O)N2CCCC2=O)nc2ccccc21`, the max response, negative = inhibition is -10% (inactive).

Regarding `COc1ccc(NC(=O)C2C3C=CC(C3)C2C(=O)NCc2ccccn2)c(OC)c1` (stereo unspecified), the Potency was 26.7 µM (active).

On to `Cc1cc2oc(=O)cc(CN(C)Cc3ccccc3)c2cc1Cl`, for which the max response, negative = inhibition is -6.49% (inactive).

Take `CCCCC(=O)NC(c1ccc(OC)c(OC)c1)c1ccc2cccnc2c1O` (stereo unspecified): the max response, negative = inhibition was -4.18% (inactive).

With `Cc1ccc(NC(=O)C2CCCN2S(=O)(=O)c2cccc3cccnc23)c(C)c1` (stereo unspecified), the max response, negative = inhibition is -3.33% (inactive).

`Cc1oc(-c2cccc(Cl)c2)[n+]([O-])c1C`: the Potency is 29.9 µM (active).

For the molecule `O=C(c1ccccc1F)N1CCN(S(=O)(=O)c2ccc(Br)cc2)CC1`, the max response, negative = inhibition is -0.788% (inactive).

On to `CN(C)C(=O)c1cccc(-c2cnc3c(NC=O)cc(-c4ccc(C(=O)N5CCOCC5)cc4)cn23)c1`, for which the max response, negative = inhibition is -14.7% (inactive).

Turning to `C[C@H](NC(=O)CC[C@H]1O[C@@H](n2ccc(=O)[nH]c2=O)[C@H](O)[C@@H]1O)c1cccc2ccccc12`, the max response, negative = inhibition is -3.83% (inactive).

Consider `COc1ccc(CC(=O)NCC(=O)N/N=C/c2cc(Br)ccc2OC)cc1`, for which the max response, negative = inhibition is 0.444% (inactive).

As to `CCCCNC(=O)c1nc(C2CCN(S(=O)(=O)c3ccc(F)c(F)c3)CC2)oc1-c1cccc(C(F)(F)F)c1`, the max response, negative = inhibition is -2.64% (inactive).

As for `CCOC(=O)N1CCN(C(c2cccnc2)c2ccc3cccnc3c2O)CC1` (stereo unspecified), the Potency is 5.97 µM (active).

Take `CC(C)c1ccc2c(c1)c(SC(C)(C)C)c(CC(C)(C)C(=O)O)n2Cc1ccc(Cl)cc1`: the Potency was 16.8 µM (active).

As for `COc1ccc(NC(=O)Cn2c(-c3ccc(OC)cc3)cn(-c3ccc(C)cc3)c2=O)cc1`, the max response, negative = inhibition was -2.89% (inactive).

`COc1ccc(Cl)cc1NC(=O)CCS(=O)(=O)c1cc2c(cc1C)NC(=O)CO2`: the max response, negative = inhibition is -11.9% (inactive).

In the case of `COC(=O)[C@@]12C[C@@H](CC(=O)NCc3cccc(C(F)(F)F)c3)C(=O)N(Cc3ccco3)C1=CCC(C)(C)C2`, the max response, negative = inhibition was -2.23% (inactive).

Regarding `COCCNC(=S)Nc1cc(S(=O)(=O)N2CCOCC2)ccc1N1CCCCC1`, the Potency is 2.99 µM (active).

Take `CCCCn1nnnc1C(c1cccc(OC)c1OC)N1CCN(C/C=C/c2ccccc2)CC1` (stereo unspecified): the max response, negative = inhibition was -4.93% (inactive).

As for `COc1ccc(-c2[nH][nH]c(=O)c2NC(=O)c2ccc([N+](=O)[O-])cc2)cc1`, the max response, negative = inhibition is -12.4% (inactive).

For the molecule `CCc1nc2c(OCc3ccc(C(=O)OC)cc3)cccn2c1N(C)C(=O)C(C)C`, the max response, negative = inhibition was -10.3% (inactive).

In the case of `COc1ccc(CNC(=O)CCn2cccc2)cc1`, the max response, negative = inhibition was 1.6% (inactive).

Take `COc1ccc(S(=O)(=O)/N=C2\C=C(NS(=O)(=O)c3ccccc3)C(=O)c3ccccc32)cc1`: the Potency is 29.9 µM (active).

Take `O=C(CCN1CCCCC1)Nc1ccc(F)c(F)c1`: the max response, negative = inhibition is -0.714% (inactive).

Turning to `Cc1ccc(F)c(NC(=O)CCc2ccccc2)c1`, the max response, negative = inhibition is -9.88% (inactive).

As to `CCCOc1ccc(F)cc1-c1cc(C(=O)NCc2ccc(F)cc2)[nH]n1`, the max response, negative = inhibition is -11.9% (inactive).

Consider `COc1ccc(S(=O)(=O)Nc2ccc3cn[nH]c3c2)cc1[N+](=O)[O-]`, for which the max response, negative = inhibition is -11.6% (inactive).

Take `Cc1ccc(-c2nc3c(Cl)cc(C(F)(F)F)cn3c2Cc2cccc(Cl)c2)cc1`: the max response, negative = inhibition is 4.46% (inactive).

As to `CCOc1cc(/C=N/n2cnnc2)c(Br)cc1O`, the max response, negative = inhibition is -5.37% (inactive).

As to `O=C1c2ccccc2C(=O)N1CCCCCCN1C(=O)c2ccccc2C1=O`, the max response, negative = inhibition was -2.55% (inactive).

`COc1ccc(CCNC(=O)CS(=O)(=O)Cc2nc(-c3ccc(C)cc3)oc2C)cc1OC`: the max response, negative = inhibition is -18.7% (inactive).

For the molecule `Cc1coc2c(O)cc3c(c12)OC1(N2CCCCC2)C(=O)NCCCC31` (stereo unspecified), the Potency is 15 µM (active).

For `COc1cccc(CNc2nc(NCc3ccccc3OC)nc3ccsc23)c1`, the max response, negative = inhibition is 5.58% (inactive).

For `CC1CCN(C(=S)NC(=O)c2ccccc2Br)CC1`, the max response, negative = inhibition is -2.34% (inactive).

Turning to `CC(=O)c1ccc(N2Cc3ccccc3C2)cc1`, the max response, negative = inhibition was -10.7% (inactive).

In the case of `CC(C)Cn1cc(-c2cncc3nccn23)cn1`, the max response, negative = inhibition is -13.4% (inactive).

Regarding `NC(Cc1ccc(F)cc1)c1csc(Nc2nncc3ccccc23)n1` (stereo unspecified), the max response, negative = inhibition is -1.72% (inactive).

In the case of `COc1cccc(NC(=O)Nc2ccc(F)cc2)c1`, the max response, negative = inhibition was -6.36% (inactive).

`CCN(CC)C(=O)C1=C(C)N(Cc2ccc(F)cc2)C(=O)C(CC(=O)NCc2cccc3ccccc23)C1` (stereo unspecified): the max response, negative = inhibition is -13.9% (inactive).

Take `CC(=O)Nc1cccc(-c2ccnc3c2CC(C)(C(=O)NCc2ccco2)O3)c1` (stereo unspecified): the max response, negative = inhibition was -8.18% (inactive).

`COc1ccc(Nc2cc(=O)oc3ccccc23)cc1`: the max response, negative = inhibition is -6.94% (inactive).

For the molecule `COc1ccc(C2OC(CCc3ccccc3)Cc3[nH]c(=S)[nH]c(=O)c32)cc1` (stereo unspecified), the max response, negative = inhibition is -0.658% (inactive).

Take `COc1ccc(S(=O)(=O)N(C)C)cc1NC(=O)COC(=O)c1n[nH]c2ccccc12`: the max response, negative = inhibition was -0.239% (inactive).

`Cc1ccc(NN=Nc2nc3c([nH]2)c(=O)n(C)c(=O)n3C)cc1`: the Potency was 23.8 µM (active).

Turning to `O=C(CCc1ccc(O)cc1)NN=Cc1cc(Br)ccc1O`, the max response, negative = inhibition is -9.45% (inactive).

Turning to `OC(c1ccc(Cl)cc1)c1ncc(-c2ccc(Cl)cc2)[nH]1` (stereo unspecified), the max response, negative = inhibition is 5.29% (inactive).

Turning to `Cc1cccc(C)c1NC(=O)COC(=O)c1c(C)nn(-c2ccccc2)c1C`, the max response, negative = inhibition is 2.85% (inactive).

With `C=CCNC(=O)CCCC(=O)NCC=C`, the max response, negative = inhibition was 2.64% (inactive).

Regarding `Cc1cccc(OCC(O)Cn2c(N3CCCCC3)nc3c2c(=O)[nH]c(=O)n3C)c1` (stereo unspecified), the max response, negative = inhibition was -3.66% (inactive).

As for `COc1ccc(CCNC(=O)CN(c2ccccc2)S(=O)(=O)c2ccccc2)cc1`, the max response, negative = inhibition was -1.56% (inactive).

For the molecule `O=C(Oc1ccc(F)cc1)N1CCOCC1`, the max response, negative = inhibition was -11.5% (inactive).

With `O=C1CCC(=O)N1CCC(=O)N(C(=O)NC1CCCCC1)C1CCCCC1`, the max response, negative = inhibition is -3.92% (inactive).

As to `Cc1cc2nc3c(=O)n(Cc4ccccc4)c(=O)[nH]c3nc2cc1N`, the Potency was 3.36 µM (active).

Turning to `CN[C@H]1C[C@H]2c3cc(Oc4ccccc4C)ccc3CCN2C(=O)[C@H]1[C@H](C)O`, the max response, negative = inhibition is 0.731% (inactive).

Turning to `COc1ccc(OC)c(CNC(=O)Cn2nc(C)c3c(C)n(-c4ccc(C)cc4)nc3c2=O)c1`, the Potency was 26.7 µM (active).
